# Measurements reported in PubChem BioAssay (Tox21).
# A number with no mark means an inactive call. Records with an inconclusive call do not appear. Entries that show only a call come without a potency. Activity calls are given as the source filed them. Unless noted, calls follow the shape of the dose curve; as a rule, active = well fitted curve in the direction sought with a large enough effect in the repeat runs; inconclusive = weak or mixed curves; inactive = no such curve, though single readings can be large; an effect the other way counts as inactive or inconclusive.
# Legend:
# [1] = qHTS assay to identify small molecule agonists of the estrogen receptor beta (ER-beta) signaling pathway - cell viability counter screen (AID 1259380); also: nearly all actives have a fitted effect of over 30% in size; also: potency is read from the fitted curve at half-maximal effect
# Procedure, shortened: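 Same-well viability counter screen. Cells: ER-beta-UAS-bla HEK293T, plated 6 hr before compound, in 2% charcoal-stripped FBS. Compound exposure 16 hr, 37C; viability by CellTiter-Glo luminescence after 30 min at room temperature.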
# [2] = qHTS assay to identify small molecule antagonists of the estrogen receptor beta (ER-beta) signaling pathway - cell viability counter screen (AID 1259382); also: nearly all actives have a fitted effect of over 55% in size; also: potency is read from the fitted curve at half-maximal effect;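 as to activity change, negative = cytotoxicity: HEK293T cells carrying ER-beta-UAS-bla reporter stimulated with estradiol; series mostly up to about 92 µM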
# Procedure, shortened: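 Following a 6 hr plating period, HEK293T cells carrying a UAS-driven beta-lactamase reporter under ER-beta control received compounds and 1nM E2 (final). After 16 hr at 37C and 2 hr substrate loading, CellTiter-Glo luminescence indicated viability.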
# [3] = target: Estrogen receptor (Homo sapiens) (UniProt P03372); experiment: qHTS assay to identify small molecule agonists of the estrogen receptor alpha (ER-alpha) signaling pathway in the presence of an antagonist (AID 1259383; calls by dose curve; also: top concentration of the series differs between compounds; nearly all actives have a fitted effect of over 15% in size)
# Chain of Estrogen receptor (Homo sapiens) (P03372 whole entry, looked up): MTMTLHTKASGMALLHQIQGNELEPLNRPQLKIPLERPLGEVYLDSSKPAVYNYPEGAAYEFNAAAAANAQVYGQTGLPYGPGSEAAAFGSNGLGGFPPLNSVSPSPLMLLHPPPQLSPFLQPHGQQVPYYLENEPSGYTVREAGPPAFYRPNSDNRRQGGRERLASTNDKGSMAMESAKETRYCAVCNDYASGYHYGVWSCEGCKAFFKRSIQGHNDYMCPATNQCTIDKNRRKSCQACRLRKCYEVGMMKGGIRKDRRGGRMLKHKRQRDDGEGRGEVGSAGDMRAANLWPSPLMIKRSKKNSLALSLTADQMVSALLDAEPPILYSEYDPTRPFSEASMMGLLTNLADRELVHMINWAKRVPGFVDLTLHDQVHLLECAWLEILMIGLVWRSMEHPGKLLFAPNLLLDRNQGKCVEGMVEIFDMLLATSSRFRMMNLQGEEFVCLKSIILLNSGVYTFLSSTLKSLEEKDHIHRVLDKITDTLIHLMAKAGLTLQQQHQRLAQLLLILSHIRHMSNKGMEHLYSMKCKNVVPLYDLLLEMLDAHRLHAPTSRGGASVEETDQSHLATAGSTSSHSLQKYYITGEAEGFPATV
# Procedure, shortened: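 Cells are hormone-deprived for 5 days (charcoal-stripped FBS, no phenol red), plated for 24hr, spiked with 10.0nM ICI-182,780, then dosed at 15 concentrations. After 22hr at 37C, ONE-Glo luminescence reports ERE-luciferase activity.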
# [4] = qHTS assay to identify small molecule agonists or antagonists of the thyroid stimulating hormone receptor (TSHR) signaling pathway - wild type cell line counter screen (AID 1259384; calls by dose curve)
# Procedure, shortened: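 Wild-type Hek293 cells, 800/well, 18 h at 37C, then compound with Ro20-1724 for 30 min RT. cAMP by HTRF (cAMP-d2/anti-cAMP cryptate), 1 h RT, fluorescence read. 15 concentrations, triplicates.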
# [5] = target: Thyrotropin receptor (Homo sapiens) (UniProt P16473); experiment: qHTS assay to identify small molecule antagonists of the thyroid stimulating hormone receptor (TSHR) signaling pathway (AID 1259385; calls by dose curve; also: nearly all actives have a fitted effect of over 20% in size; also: potency is read from the fitted curve at half-maximal effect)
# Chain of Thyrotropin receptor (Homo sapiens) (P16473 whole entry, looked up): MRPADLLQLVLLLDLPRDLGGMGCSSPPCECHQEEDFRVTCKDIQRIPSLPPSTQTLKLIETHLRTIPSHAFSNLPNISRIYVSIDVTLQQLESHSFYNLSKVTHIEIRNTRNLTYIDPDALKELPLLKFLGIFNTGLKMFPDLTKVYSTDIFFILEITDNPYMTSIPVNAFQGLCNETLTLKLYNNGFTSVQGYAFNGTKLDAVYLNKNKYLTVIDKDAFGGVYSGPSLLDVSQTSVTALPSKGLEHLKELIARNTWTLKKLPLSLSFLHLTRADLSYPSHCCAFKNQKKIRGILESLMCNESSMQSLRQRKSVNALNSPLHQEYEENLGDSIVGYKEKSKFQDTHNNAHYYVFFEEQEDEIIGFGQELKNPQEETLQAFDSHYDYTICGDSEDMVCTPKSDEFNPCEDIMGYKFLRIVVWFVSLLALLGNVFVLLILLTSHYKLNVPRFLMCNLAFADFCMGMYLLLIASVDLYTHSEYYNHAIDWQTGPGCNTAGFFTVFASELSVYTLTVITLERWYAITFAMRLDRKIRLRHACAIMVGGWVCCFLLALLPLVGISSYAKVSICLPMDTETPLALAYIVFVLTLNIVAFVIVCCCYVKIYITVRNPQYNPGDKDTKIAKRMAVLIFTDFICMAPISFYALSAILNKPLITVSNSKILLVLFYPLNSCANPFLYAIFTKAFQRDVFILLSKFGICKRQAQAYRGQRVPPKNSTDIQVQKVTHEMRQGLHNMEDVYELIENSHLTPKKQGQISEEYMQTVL
# Procedure, shortened: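 TSHR-HEK293 cells (800/well) plated 18 h, then compounds with Ro20-1724 and TSH at 1.5 ng/mL final, 30 min at room temperature. cAMP quantified by HTRF (cAMP-d2/anti-cAMP-cryptate, 1 h); 15 concentrations in triplicate.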
# [6] = qHTS assay to identify small molecule agonists of the estrogen receptor alpha (ER-alpha) signaling pathway in the presence of an antagonist - cell viability counter screen (AID 1259386);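 also: series mostly up to about 92 µM; cells exposed to compounds for 22 h at 37 °C before the viability read; nearly all actives have a fitted effect of over 30% in size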
# Procedure, shortened: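 Cells are starved of estrogens for 5 days in charcoal-stripped serum, seeded for 24hr and co-treated with ICI-182,780 (10.0nM final) and test compounds. After 22hr at 37C, viability is read as CellTiter-Fluor fluorescence.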
# [7] = target: Progesterone receptor (Homo sapiens) (UniProt P06401); experiment: qHTS assay to identify small molecule agonists of the progesterone receptor (PR) signaling pathway (AID 1346784; calls by dose curve; also: nearly all actives have a fitted effect of over 30% in size)
# Chain of Progesterone receptor (Homo sapiens) (P06401 whole entry, looked up): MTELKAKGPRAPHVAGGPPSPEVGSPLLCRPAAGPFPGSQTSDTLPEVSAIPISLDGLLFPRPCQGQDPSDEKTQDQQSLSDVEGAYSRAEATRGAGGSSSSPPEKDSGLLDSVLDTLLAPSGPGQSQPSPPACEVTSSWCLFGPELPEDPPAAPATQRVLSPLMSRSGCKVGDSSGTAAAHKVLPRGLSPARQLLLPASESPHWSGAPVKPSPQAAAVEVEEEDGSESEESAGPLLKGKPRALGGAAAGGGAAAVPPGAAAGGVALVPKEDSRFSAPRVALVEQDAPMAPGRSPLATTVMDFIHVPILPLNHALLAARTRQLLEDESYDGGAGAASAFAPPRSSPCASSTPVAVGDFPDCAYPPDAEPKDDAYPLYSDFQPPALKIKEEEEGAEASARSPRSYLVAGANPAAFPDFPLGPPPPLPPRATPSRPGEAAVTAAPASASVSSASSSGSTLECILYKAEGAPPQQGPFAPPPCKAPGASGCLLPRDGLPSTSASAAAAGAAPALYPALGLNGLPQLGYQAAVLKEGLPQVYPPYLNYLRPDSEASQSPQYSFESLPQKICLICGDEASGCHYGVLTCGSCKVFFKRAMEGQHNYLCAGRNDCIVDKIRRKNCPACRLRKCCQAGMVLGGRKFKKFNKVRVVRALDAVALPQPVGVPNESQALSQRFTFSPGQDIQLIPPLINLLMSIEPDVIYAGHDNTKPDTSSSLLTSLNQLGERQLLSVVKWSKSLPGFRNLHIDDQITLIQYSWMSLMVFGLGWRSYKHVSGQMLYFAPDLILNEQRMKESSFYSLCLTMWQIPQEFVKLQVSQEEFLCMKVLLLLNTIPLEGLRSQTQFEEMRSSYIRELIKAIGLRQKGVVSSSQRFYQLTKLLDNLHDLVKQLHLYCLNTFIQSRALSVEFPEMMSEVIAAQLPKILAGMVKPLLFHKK
# Procedure, shortened: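 The screen uses PR-UAS-bla HEK 293T cells in charcoal-stripped serum (2%). Compounds are applied for 16 hr at 37C after a 6 hr pre-incubation, and reporter activity is detected with a FRET beta-lactamase substrate after 2 hr at room temperature.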
# [8] = qHTS assay to identify small molecule antagonists of the progesterone receptor (PR) signaling pathway - cell viability counter screen (AID 1346798); also: nearly all actives have a fitted effect of over 50% in size; also: potency is read from the fitted curve at half-maximal effect; as to activity change, negative = cytotoxicity: series mostly up to about 92 µM
# Procedure, shortened: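 Viability was determined by ATP-based luminescence (CellTiter-Glo) in PR-UAS-bla HEK293T cells cultured in 2% charcoal-stripped serum and incubated 16 hr with compounds under R5020 stimulation.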
# [9] = qHTS assay to identify small molecule agonists of the TGF-beta/Smad signaling pathway - cell viability counter screen (AID 1346829); also: top concentration of the series differs between compounds; nearly all actives have a fitted effect of over 45% in size
# Procedure, shortened: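 Same-well cytotoxicity: CellTiter-Glo added after the 2 hr room-temperature beta-lactamase substrate step, luminescence measured 30 min later; cells had 5 hr of compound at 37 C.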
# [10] = qHTS assay to identify small molecule agonists of the TGF-beta/Smad signaling pathway (AID 1346859; active = well fitted activation curve with a large enough effect in the signal ratio in the repeat runs, not every such curve was filed as active; the % refers to the signal ratio; also: series mostly up to about 77 µM)
# Procedure, shortened: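 Dual-wavelength fluorescence (460/530 nm emission) quantified beta-lactamase expression under the Smad binding element in HEK 293T cells following 5 hr compound treatment at 37 C.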
# [11] = target: Thyrotropin-releasing hormone receptor (Homo sapiens) (UniProt P34981); experiment: qHTS assay to identify small molecule antagonists of the thyrotropin-releasing hormone receptor (TRHR) signaling pathway (AID 1346877; active = well fitted inhibition curve with a large enough effect in the repeat runs, not every such curve was filed as active; also: series mostly up to about 51 µM)
# Chain of Thyrotropin-releasing hormone receptor (Homo sapiens) (P34981 whole entry, looked up): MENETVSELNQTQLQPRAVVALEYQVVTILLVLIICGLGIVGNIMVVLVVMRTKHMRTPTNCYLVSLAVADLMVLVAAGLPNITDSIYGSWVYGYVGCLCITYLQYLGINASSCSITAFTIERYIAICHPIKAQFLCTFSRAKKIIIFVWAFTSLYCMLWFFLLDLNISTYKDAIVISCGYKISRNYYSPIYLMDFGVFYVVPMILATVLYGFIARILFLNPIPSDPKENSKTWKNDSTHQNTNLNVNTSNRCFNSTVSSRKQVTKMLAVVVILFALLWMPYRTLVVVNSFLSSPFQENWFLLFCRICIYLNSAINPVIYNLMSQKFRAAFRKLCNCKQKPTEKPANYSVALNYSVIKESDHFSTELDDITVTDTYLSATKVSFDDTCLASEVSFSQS
# Procedure, shortened: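 Cells (TRHR-HEK293) are plated and kept 18 h at 37 °C/5% CO2. A calcium-sensitive dye is added for 2 h, compound follows for 5 min at room temperature, and TRH is then given at 1 nM final.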
# [12] = target: Thyrotropin-releasing hormone receptor (Homo sapiens) (UniProt P34981); experiment: qHTS assay to identify small molecule agonists of the thyrotropin-releasing hormone receptor (TRHR) signaling pathway (AID 1346891; calls by dose curve;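 also: HEK293 cells expressing TRHR with calcium dye readout; series mostly up to about 58 µM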)
# Procedure, shortened: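 Kinetic fluorescence (3 min, 1 s intervals) reported intracellular calcium after compound transfer onto TRHR-Hek293 cells pre-loaded with dye for 2 h at 37 °C.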
# [13] = Human pregnane X receptor (PXR) small molecule agonists, qHTS cell viability counter screen (AID 1346977); also: nearly all actives have a fitted effect of over 50% in size; also: potency is read from the fitted curve at half-maximal effect
# Procedure, shortened: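 HepG2 cells stably carrying the PXR-Luc reporter are cultured with 5% charcoal-stripped FBS and treated with compounds for 24hr. CellTiter-Fluor is added at 23hr and fluorescence is read after 1hr.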
# [14] = Caspase-3/7 induction in HepG2 cells by small molecules, qHTS assay (AID 1346978); also: nearly all actives have a fitted effect of over 15% in size
# Procedure, shortened: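 Wild-type HepG2 cells, 2,000/well, settled 5 hr at 37 C and 5% CO2, then compound-treated for 17 hr; caspase-3/7 activity read by luminescent Caspase-Glo 3/7 after 30 min at room temperature.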
# [15] = Caspase-3/7 induction in CHO-K1 cells by small molecules, qHTS cell viability counter screen (AID 1346979); also: nearly all actives have a fitted effect of over 35% in size; also: potency is read from the fitted curve at half-maximal effect
# Procedure, shortened: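 Seeding: 1,500 CHO-K1 cells/well. Rest: 5hr, 37C. Treatment: compounds in DMSO, 16hr. Read: CellTiter-Fluor, 1hr, fluorescence.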
# [16] = target: Androgen receptor (Homo sapiens) (UniProt P10275); experiment: qHTS assay to identify small molecule agonists of the androgen receptor (AR) signaling pathway in the presence of an antagonist (AID 1259381; calls by dose curve; also: nearly all actives have a fitted effect of over 15% in size)
# Chain of Androgen receptor (Homo sapiens) (P10275 whole entry, looked up): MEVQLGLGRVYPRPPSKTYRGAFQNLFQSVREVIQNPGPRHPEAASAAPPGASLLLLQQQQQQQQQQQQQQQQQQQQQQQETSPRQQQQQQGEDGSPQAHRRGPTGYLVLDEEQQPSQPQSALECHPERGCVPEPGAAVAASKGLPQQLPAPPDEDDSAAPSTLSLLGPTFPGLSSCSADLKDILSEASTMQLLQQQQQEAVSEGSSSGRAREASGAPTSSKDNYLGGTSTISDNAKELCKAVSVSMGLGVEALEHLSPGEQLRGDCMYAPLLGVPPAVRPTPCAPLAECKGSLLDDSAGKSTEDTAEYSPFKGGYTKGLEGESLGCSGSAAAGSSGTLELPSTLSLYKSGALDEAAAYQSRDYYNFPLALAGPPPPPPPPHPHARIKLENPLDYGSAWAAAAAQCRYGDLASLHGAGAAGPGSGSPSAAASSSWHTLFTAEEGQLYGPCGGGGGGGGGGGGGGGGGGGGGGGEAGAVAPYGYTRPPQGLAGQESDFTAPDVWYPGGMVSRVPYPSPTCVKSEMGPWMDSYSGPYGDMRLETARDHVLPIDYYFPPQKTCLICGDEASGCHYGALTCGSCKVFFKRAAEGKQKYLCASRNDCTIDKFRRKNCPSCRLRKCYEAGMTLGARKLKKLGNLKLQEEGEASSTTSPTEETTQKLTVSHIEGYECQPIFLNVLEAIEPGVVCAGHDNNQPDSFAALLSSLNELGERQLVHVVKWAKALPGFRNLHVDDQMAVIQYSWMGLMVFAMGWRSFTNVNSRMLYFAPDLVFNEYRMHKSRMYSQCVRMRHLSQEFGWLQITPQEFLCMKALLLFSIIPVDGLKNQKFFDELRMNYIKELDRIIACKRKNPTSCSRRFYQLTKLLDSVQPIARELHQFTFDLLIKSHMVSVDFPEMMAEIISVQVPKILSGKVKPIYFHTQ
# Procedure, shortened: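 Cells are MDA-kb2 (human breast carcinoma, MMTV-luc, AR/GR responsive). Nilutamide is present at 3.0uM final throughout; compounds are added at 15 concentrations and incubated 16hr at 37C before ONE-Glo luminescence detection.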
# [17] = qHTS assay to identify small molecule agonists of the androgen receptor (AR) signaling pathway in the presence of an antagonist - cell viability counter screen (AID 1259379);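 also: MDA-kb2 human breast cancer cells carrying an MMTV luciferase reporter; series mostly up to about 92 µM; nearly all actives have a fitted effect of over 25% in size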
# Procedure, shortened: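 Fluorescence from CellTiter-Fluor, added after 15 hr and read 1 hr later, gave cell viability. Cells were MDA-kb2 exposed to compounds (15 concentrations) in the presence of 3.0uM nilutamide at 37C, 0% CO2.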
# [18] = qHTS assay to identify small molecule antagonists of the TGF-beta/Smad signaling pathway - cell viability counter screen (AID 1346824); also: nearly all actives have a fitted effect of over 50% in size; also: potency is read from the fitted curve at half-maximal effect
# Procedure, shortened: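 SBE-bla HEK 293T cells, incubated overnight, then compound plus 0.25 ng/mL TGF-beta1 (stock added) for 5 hr at 37 C. Viability was read in the same wells by CellTiter-Glo luminescence after 30 min at room temperature.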
# [19] = qHTS assay to identify small molecule agonists of the progesterone receptor (PR) signaling pathway - cell viability counter screen (AID 1346799; calls by dose curve; also: nearly all actives have a fitted effect of over 45% in size)
# Procedure, shortened: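 Viability was scored by ATP luminescence (CellTiter-Glo, 30 min, room temperature) in the same wells used for the reporter readout, after 16 hr compound exposure of PR-UAS-bla HEK293T cells.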
# [20] = target: Progesterone receptor (Homo sapiens) (UniProt P06401); experiment: qHTS assay to identify small molecule antagonists of the progesterone receptor (PR) signaling pathway (AID 1346795; active = well fitted inhibition curve with a large enough effect in the signal ratio in the repeat runs, not every such curve was filed as active; the % refers to the signal ratio)
# Procedure, shortened: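 After 6 hr plating at 37C in 2% stripped-serum medium, PR-UAS-bla HEK293T cells got compounds, then 1 nM R5020. Sixteen hours later, LiveBLAzer substrate was applied for 2 hr at room temperature and fluorescence was recorded.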
smiles,measurement,setting,value
CCNc1nc(NC(C)(C)C)nc(OC)n1,Potency,[1],inactive
same,Potency,[2],inactive
same,Potency,[3],inactive
same,Potency,[4],inactive
same,Potency,[5],inactive
same,Potency,[6],inactive
same,outcome,[7],inactive
same,Potency,[8],inactive
same,Potency,[9],inactive
same,outcome,[10],inactive
same,Potency,[11],inactive
same,Potency,[12],inactive
same,Potency,[13],inactive
same,Potency,[14],inactive
same,Potency,[15],inactive
COc1cc2ncnc(Nc3cccc(Cl)c3)c2cc1OC,"activity change, negative = cytotoxicity",[1],-15.7% [at 19 µM]
same,activation,[16],-2.82% [at 19 µM]
same,activation,[3],-1.36% [at 19 µM]
same,cAMP activity change,[4],"2.68% [at 18.9 µM, hits give high values]"
same,"activity change, negative = inhibition",[5],1.54% [at 19 µM]
same,"activity change, negative = cytotoxicity",[6],-5.87% [at 19 µM]
same,activation,[7],-0.0125% [at 19 µM]
same,"activity change, negative = cytotoxicity",[9],9.42% [at 15.8 µM]
same,activation,[10],-4.98% [at 15.8 µM]
same,"activity, negative = inhibition",[11],-3.3% [at 10.5 µM]
same,caspase activation,[14],0.14% [at 19 µM]
same,"activity change, negative = cytotoxicity",[15],-12.4% [at 19 µM]
O=c1[nH]cccc1O,Potency,[17],inactive
same,Potency,[3],inactive
same,Potency,[6],inactive
same,outcome,[7],inactive
same,Potency,[18],inactive
same,Potency,[9],inactive
same,outcome,[10],inactive
same,Potency,[13],inactive
same,Potency,[14],inactive
same,Potency,[15],inactive
C=C1CC[C@H]2O[C@]2(C)CC[C@@H]2[C@@H]1CC2(C)C,Potency,[1],inactive
same,Potency,[16],inactive
same,Potency,[3],inactive
same,Potency,[4],inactive
same,Potency,[5],inactive
same,Potency,[6],inactive
same,outcome,[7],inactive
same,Potency,[8],inactive
same,Potency,[19],inactive
same,Potency,[18],inactive
same,outcome,[10],inactive
same,Potency,[13],inactive
same,Potency,[14],inactive
same,Potency,[15],inactive
c1ccc2c(c1)-c1ccc3ccc4cccc5cc-2c1c3c45,Potency,[1],inactive
same,Potency,[16],inactive
same,Potency,[2],inactive
same,Potency,[3],inactive
same,Potency,[4],inactive
same,Potency,[8],inactive
same,Potency,[19],inactive
same,Potency,[18],inactive
same,Potency,[9],inactive
same,Potency,[11],inactive
same,Potency,[12],inactive
same,Potency,[13],inactive
same,Potency,[14],inactive
Clc1ccc2c(Cl)ccnc2c1,Potency,[1],inactive
same,Potency,[16],inactive
same,Potency,[3],inactive
same,Potency,[4],inactive
same,Potency,[5],inactive
same,Potency,[6],inactive
same,outcome,[7],inactive
same,Potency,[20],inactive
same,Potency,[8],inactive
same,Potency,[19],inactive
same,Potency,[9],inactive
same,outcome,[10],inactive
same,Potency,[13],inactive
same,Potency,[14],inactive
same,Potency,[15],inactive
CC(C)=NNC(N)=S,Potency,[17],inactive
same,Potency,[3],inactive
same,Potency,[6],inactive
same,Potency,[8],21.7 µM (active)
same,Potency,[18],inactive
same,outcome,[10],inactive
same,Potency,[11],inactive
same,Potency,[12],inactive
same,Potency,[13],inactive
same,Potency,[14],inactive
O=C1C=CC(=O)N1c1cccc(N2C(=O)C=CC2=O)c1,Potency,[1],61.1 µM (active)
same,Potency,[16],inactive
same,Potency,[2],68.6 µM (active)
same,Potency,[3],inactive
same,Potency,[4],inactive
same,Potency,[5],21.7 µM (active)
same,Potency,[18],54.9 µM (active)
same,outcome,[10],inactive
same,Potency,[13],61.1 µM (active)
same,Potency,[14],inactive
same,Potency,[15],5.45 µM (active)
